The structures appear in SMILES notation. A number with no mark means an inactive call. The rule behind the calls is not given here.

The assay concerns Rolipram. Nature of the assay: CYP450 and receptor off-target profile – biochemical, Ricerca HitProfilingScreen, selectivity assay for GPR7 antagonist project, late-stage follow-up (AID 504401). The note with it: Ricerca radioligand binding and CYP450 panel, at 10 µM, stronger effect = higher value.

For the molecule `COc1ccc(Oc2c(Cl)cnn(-c3cc(C)cc(C)c3)c2=O)cc1`, the inhibition – broadly, the share of the control response that was lost under treatment – is 22%.

(Values after PubChem BioAssay AID504401 (The Scripps Research Institute Molecular Screening Center, 2011).)
